Laboratory results reported in PubChem BioAssay AID624330 (Southern Research Specialized Biocontainment Screening …, 2012).
Out of some 340,000 compounds screened, about 2,100 (0.62%) were called active.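 How the source made its calls: active means first-screen hits whose inhibition reached a set limit at any dose in the follow-up dose series; inconclusive means inhibition above the set first-screen limit but never retested; inactive means the rest.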 These entries were drawn from the full list. Potency and affinity values are given separately.

Molecular target: Rac GTPase-activating protein 1 (Homo sapiens) (UniProt Q9H0H5)
Experiment: MgcRacGAP GTPase-activating activity inhibitors, confirmation, biochemical, ADP Hunter fluorescence, primary and confirmatory (AID 624330);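 further: fluorescence reports GDP produced by GAP-driven GTP hydrolysis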
Conditions: MgcRacGAP-stimulated Rac1 GTP hydrolysis, at 30 µM, active compounds read high, GST-tagged Rac1 F28L mutant substrate

Chain of Rac GTPase-activating protein 1 (Homo sapiens) (Q9H0H5 whole entry, looked up): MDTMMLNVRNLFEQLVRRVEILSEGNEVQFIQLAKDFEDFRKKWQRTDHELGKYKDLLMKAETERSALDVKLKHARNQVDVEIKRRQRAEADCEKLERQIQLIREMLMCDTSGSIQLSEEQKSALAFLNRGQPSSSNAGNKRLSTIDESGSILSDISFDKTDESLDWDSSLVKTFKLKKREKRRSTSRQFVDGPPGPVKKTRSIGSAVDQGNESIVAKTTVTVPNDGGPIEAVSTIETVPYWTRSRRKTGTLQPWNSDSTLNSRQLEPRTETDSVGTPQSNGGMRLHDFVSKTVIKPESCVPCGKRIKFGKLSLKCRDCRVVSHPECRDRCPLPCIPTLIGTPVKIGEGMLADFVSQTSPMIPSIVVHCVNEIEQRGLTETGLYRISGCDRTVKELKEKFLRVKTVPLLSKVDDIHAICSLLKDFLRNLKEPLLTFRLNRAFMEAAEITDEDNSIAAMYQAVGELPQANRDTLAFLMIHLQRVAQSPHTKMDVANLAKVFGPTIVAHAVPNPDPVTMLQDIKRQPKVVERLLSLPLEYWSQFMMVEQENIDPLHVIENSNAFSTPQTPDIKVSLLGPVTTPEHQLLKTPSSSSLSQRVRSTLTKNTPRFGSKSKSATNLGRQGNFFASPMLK

inhibition, inactive:
COc1ccc(Cn2nnnc2C(c2ccccn2)N2CCN(c3cc(Cl)ccc3C)CC2)cc1 (stereo unspecified) 3.5%
CCOC(=O)c1[nH]c2ccccc2c1NC(=O)COC 4.84%
CCOC(=O)c1[nH]c2ccccc2c1NC(=O)C(C)(C)C 5.02%
Cc1cccc(NC(=O)COC(=O)c2n[nH]c3ccccc23)c1C 4.6%
CCCCNC(=O)Nc1c(C(=O)OCC)[nH]c2ccccc12 5.71%
CCOC(=O)c1[nH]c(C)c(C(=O)Nc2ccccc2C)c1C 6.7%
CCOC(=O)c1[nH]c2ccccc2c1N=CN(C)C 27.9%
CCOC(=O)c1[nH]c2ccccc2c1N=CN(CC)CC 14.9%
CCCC(=O)Nc1c(C(=O)OCC)[nH]c2ccccc12 4.51%
O=C(CCCn1c(=O)c2sccc2n(CC(=O)OCc2ccccc2)c1=O)NCc1ccco1 6.92%
O=C(NCc1nnc2c(C(F)(F)F)cc(Cl)cn12)c1cccnc1 9.23%
CC(OC(=O)Cc1ccsc1)C(=O)Nc1ccc(C(N)=O)cc1 (stereo unspecified) 2.18%
O=C(NC(=S)N(Cc1ccccc1)c1ccccn1)C1CCCCC1 7.13%
COc1ccccc1NC(=O)NCc1ccccc1F 5.13%
O=C(c1ccccc1)N1CCCC(C(=O)N2CCCCCC2)C1 (stereo unspecified) -4.85%
CCCn1ccc2c(OCC(=O)Nc3ccc(NC(C)=O)cc3)cccc2c1=O -3.32%
O=C(c1cc(Cl)ccc1OCc1ccccc1)N1CCOCC1 6.74%
CC(Oc1ccccc1)C(=O)NNC(=O)c1ccccn1 (stereo unspecified) 3.78%
COc1ccc([C@H]2CC(=O)C=C(c3ccccc3-c3ccccc3)C2)cc1 0.94%
CCCC/C(O)=C1\C(=O)CC(C)(C)CC1=Nc1ccc(OC)cc1 3.47%
O=C(Nc1ccc(F)cc1)Nc1nnc(Cc2ccccc2)s1 2.79%
COc1ccc(C=NNC(=O)CCCC(=O)NN=Cc2ccc(OC)c(OC)c2)cc1OC 2.12%
COc1ccc(/C=N/NC(=O)CCc2n[nH]c(=O)[nH]c2=O)cc1OC 4.75%
COc1ccc(/C=N/NC(=O)CNc2n[nH]c(=O)[nH]c2=O)cc1OC 10.5%
COc1cc(/C=N/NC(=O)CSc2cc(C)c(Br)cc2C)ccc1O 15.9%
COc1cc(/C=N/NC(=O)CCc2c(C)n[nH]c2C)ccc1O 3.71%
CCOc1cc(/C=N/NC(=O)COc2nc(C)cc(COC)c2C#N)ccc1O 16.6%
COc1cc(/C=N/NC(=O)c2cc(-c3ccccc3)nc3ccccc23)ccc1O 21.3%
COc1cc(/C=N/NC(=O)C(C)Nc2n[nH]c(=O)[nH]c2=O)cc(OC)c1O (stereo unspecified) 11.1%
CC(=O)c1ccc2ccccc2c1OC(=O)c1ccncc1 6.45%
CSc1sc(-c2ccnc(SCC(=O)C(C)(C)C)n2)c2c1C(=O)CC(C)(C)C2 13.4%
CCn1c(SCC(=O)Nc2ccc(F)cc2)nc2ccccc2c1=O 0.4%
Cc1ccc(C(=O)N2CCC(C(=O)NCc3ccco3)CC2)cc1 5.06%
COc1cc(OC)cc(C(=O)Nc2ncn[nH]2)c1 6.96%
COc1cc(/C=N/N2C(=O)C3C4c5ccccc5C(c5ccccc54)C3C2=O)ccc1O (stereo unspecified) 4.88%
O=C1C2C3C=CC(CC3)C2C(=O)N1/N=C/c1ccc(O)cc1 (stereo unspecified) 1.46%
O=C1C2C3C=CC(CC3)C2C(=O)N1/N=C/c1ccccc1O (stereo unspecified) 3.85%
O=C1c2ccccc2C(=O)N1/N=C/c1ccc(O)c(O)c1O -97.2%
COc1ccc(/C=N/N2C(=O)c3ccccc3C2=O)cc1 -3.67%
O=C1c2ccccc2C(=O)N1N=Cc1ccc2c(c1)OCO2 5.49%
CC(NC(=O)C1CC(=O)N(c2ccc3c(c2)OCCO3)C1)c1ccccc1 (stereo unspecified) 10.6%
C/C(=N\NC(=O)C(c1ccncc1)N1CCOCC1)c1ccc(Br)cc1 (stereo unspecified) 5.86%
Cc1cccc(NC(=O)CN2C(=O)N/C(=C/c3cc(C)n(-c4cccnc4)c3C)C2=O)c1 -10.6%
COc1ccccc1C(CNC(=O)c1cccc(S(=O)(=O)N2CCCc3ccccc32)c1)N(C)C (stereo unspecified) 4.28%
Cc1cc(C)nc(NS(=O)(=O)c2ccc(NC(=S)NC(=O)C(C)(C)C)cc2)n1 8.49%
CC(=O)N1CCc2cc(S(=O)(=O)NCCCOC(C)C)ccc21 2.11%
CC(=O)c1ccc(S(=O)(=O)N2CCC3(CC2)CC(=O)c2ccccc2O3)cc1 14.3%
O=S(=O)(c1cccs1)N1CCN(c2ccccc2Cl)CC1 1.05%
CC(=O)Nc1ccc(NC(=O)Cn2cnc3c(nnn3Cc3ccc(F)cc3)c2=O)cc1 1.41%
CN(C)CCOc1ccc2ccccc2c1 25.2%
c1ccc2cc(OCCOCCOc3ccc4ccccc4c3)ccc2c1 -0.76%
CC1=C(C)CC2(SC1)C(=O)N(c1ccccc1)N=C2N (stereo unspecified) 15%
CC[C@@H](C)[C@@H](C(=O)N1CCN(C(=O)OC(C)(C)C)CC1)n1cc(CCCCNC(=O)OC(C)(C)C)nn1 7.52%
Cc1ccc(CNc2ncc(-c3ccc4c(c3)OCO4)n2C)cc1 30.1%
Cn1c(-c2ccc3c(c2)OCO3)cnc1NCc1ccccc1 30.7%
Cn1c(-c2ccc3c(c2)OCO3)cnc1NCc1cccc(O)c1 26.8%
Cn1c(-c2ccc(F)cc2)cnc1NCc1cc2c(cc1[N+](=O)[O-])OCO2 27.6%
Cn1c(-c2ccc3c(c2)OCO3)cnc1NCc1ccc(Cl)cc1 27.4%
COc1ccc(-c2cnc(NCc3cc4c(cc3[N+](=O)[O-])OCO4)n2C)cc1 28.1%
COc1ccccc1N1CCN(S(=O)(=O)c2ccc(NC(C)=O)cc2)CC1 7.69%
Cc1c(-c2ccccc2)nc2ccccc2c1C(=O)Oc1ccc([N+](=O)[O-])cc1 -7.74%
Cc1ccc(S(=O)(=O)N2CC3(O)CN(C(=O)OC(C)C)N(C(=O)OC(C)C)CC3(OC(=O)NC3CCCC3)C2)cc1 (stereo unspecified) 9.25%
CC(=O)Nc1ccc(S(=O)(=O)NNC(=O)c2ccc([N+](=O)[O-])cc2)cc1 1.83%
COC(=O)CN1C(=O)C(O)(CC(=O)c2ccccc2)c2ccccc21 (stereo unspecified) 9.4%
CC(C)(C)OC(=O)NCCCCCNC(=O)c1nc[nH]c1C(=O)NCC(=O)OCc1ccccc1 5.97%
CCN(CC1COc2ccccc2O1)C(=O)CN1C(=O)NC(C)(c2ccccc2)C1=O (stereo unspecified) 1.68%
NC(=O)c1ccc(NC(=O)COC(=O)c2cccc(Oc3ccccc3)c2)cc1 -3.55%
CCOCCCNC(=S)N1CCCN(c2nc3cc(C)ccc3cc2C#N)CC1 10.8%
O=C(CNC(=O)c1ccc2c(c1)OCCO2)N/N=C/c1ccc(Cl)cc1 13.2%
O=C(N/N=C/c1ccc2c(c1)OCO2)c1ccc2c(c1)OCO2 9.83%
COc1ccc(/C=N/NC(=O)CNC(=O)c2ccc3c(c2)OCCO3)cc1OC 12.1%
CN(C)c1ccc(/C=N/NC(=O)CNC(=O)c2ccc3c(c2)OCCO3)cc1 14.6%
COc1ccc(/C=N/NC(=O)c2ccc3c(c2)OCO3)cc1 7.95%
COc1cccc(/C=N/NC(=O)CNC(=O)c2ccc3c(c2)OCCO3)c1O 8.24%
O=C(N/N=C/c1ccc2c(c1)OCO2)/C(=C/c1ccc2c(c1)OCO2)NC(=O)c1ccccc1 -2.17%
COc1ccc(/C=C(/NC(=O)c2ccccc2)C(=O)N/N=C/c2ccc3c(c2)OCO3)cc1OC 4.26%
CCOC(=O)C(NC(=O)c1ccc(OC)cc1)(Nc1cc(C)on1)C(F)(F)F (stereo unspecified) 9.87%
Cc1ccccc1NC(=O)OCc1cccnc1Oc1ccc(Cl)cc1 10.3%
C/C(=N\NC(=O)c1cc(C)oc1C)c1ccc2c(c1)OCO2 6.44%
CN(C)CCCN(Cc1ccccc1)C(=S)Nc1cccc(C(F)(F)F)c1 3.49%
Cc1ccc2c(c1)NC(=O)C(CC(=O)Nc1ccc(CN3CCC(C)CC3)cc1)O2 (stereo unspecified) 4.76%
Cc1[nH]c(N=Nc2ccccc2)nc1N=Nc1ccccc1 8.63%
Cc1ccccc1OCC(=O)Nc1ccccc1N1CCC(C)CC1 4.53%
O=C(C[n+]1ccc(-c2ccccc2)cc1)Nc1ccc([N+](=O)[O-])cc1 8.73%
COC(=O)C1=C(C)N(Cc2ccccc2)C(=NCCCCO)N[C@H]1c1cccc(C(F)(F)F)c1 10.7%
CC1(C)NS(=O)(=O)Oc2ccccc21 15.4%
O=C(NC1=NCCS1)C1CC(=O)N(c2ccc(F)cc2)C1 (stereo unspecified) 3.19%
Cc1nc2c(ncn2-c2ccccc2)c(=O)n1NC(=O)CN1CCOCC1 6.81%
COc1ccc(/C=C/C(=O)c2ccc3c(c2)OCO3)cc1OC 0.8%
COc1cc(/C=C/C(=O)c2ccc3c(c2)OCO3)cc(OC)c1OC 9.6%
COc1ccc(C(CC(=O)N2CCCCC2)c2c(OC)cc(OC)c3c(-c4ccccc4)cc(=O)oc23)cc1 (stereo unspecified) 5.73%
